RORg inh: qHTS for inhibitors of ROR gamma transcriptional activity; Nuclear receptor ROR-gamma (Mus musculus), P51450; Drosophila S2 Gal4-RORgamma UAS-luciferase reporter, 20 h; Potency, µM (series often up to 53.6 µM), actives largely listed as inhibitors; 310,000 tested, 5.4% active; AID 2551, 2010; also: nearly all actives have a fitted effect of over 60% in size
Target sequence (P51450 whole entry, looked up, the tested form may be a part): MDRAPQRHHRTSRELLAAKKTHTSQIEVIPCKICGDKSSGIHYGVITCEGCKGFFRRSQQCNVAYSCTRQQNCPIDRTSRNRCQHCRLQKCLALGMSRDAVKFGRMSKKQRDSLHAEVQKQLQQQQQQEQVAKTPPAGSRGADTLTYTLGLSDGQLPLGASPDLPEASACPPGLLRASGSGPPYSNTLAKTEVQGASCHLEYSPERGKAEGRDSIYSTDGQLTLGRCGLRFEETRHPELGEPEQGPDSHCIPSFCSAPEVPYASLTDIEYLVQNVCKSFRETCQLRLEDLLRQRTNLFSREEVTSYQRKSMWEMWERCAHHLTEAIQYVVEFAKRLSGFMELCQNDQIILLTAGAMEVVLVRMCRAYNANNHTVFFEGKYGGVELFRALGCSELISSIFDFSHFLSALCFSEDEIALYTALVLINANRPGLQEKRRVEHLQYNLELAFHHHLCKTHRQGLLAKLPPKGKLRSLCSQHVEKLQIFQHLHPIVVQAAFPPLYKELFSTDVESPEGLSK
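Drosophila S2 cells stably expressing Gal4-DBD/mouse RORγ fusion under metallothionein promoter plus UAS-luciferase; compound 1 h, then 700 uM CuSO4 induction for 20 h at ambient temperature; inhibition read as reduced luminescence.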
HepG2 tox: qHTS for Inhibitors of TGF-b: Cytotox Counterscreen; 410,000 tested, 0.76% active; HepG2 CAGA-GFP viability, ATP luminescence, 18 h; Potency, µM (titrated, usually from 46.1 µM), usual class: cytotoxic
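CellTiter-Glo luminescence gave cytotoxicity after 18 hours at 37 degrees C. The cells were HepG2 CAGA-GFP in 1% FBS DMEM, stimulated with 500 pg/mL TGF-beta after compound addition. %Activity was normalised to no-cell wells (complete cell-killing) and DMSO (no toxicity), and curves were fitted and classified.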
VP16 counter: VP16 counterscreen qHTS for inhibitors of ROR gamma transcriptional activity. 310,000 tested, 3.5% active. Drosophila S2 Gal4-VP16 UAS-luciferase, luminescence, 20 h. Potency, µM (doses to about 53.6 µM), hits mostly inhibitors. AID 2546, 2010;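 also: Gal4-VP16 expression switched on by copper sulfate through the metallothionein promoter; nearly all actives have a fitted effect of over 50% in size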
ATXN2 expr inh: Primary qHTS for Inhibitors of ATXN expression | AID 1745845, 2022 | Potency, µM (series often up to 57 µM), actives largely listed as inhibitors | 360,000 tested, 0.72% active | HEK-293 ATXN2-luciferase reporter, luminescence, 24 h; also: nearly all actives have a fitted effect of over 55% in size
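ATXN2-luciferase reporter cells (luciferase flanked by upstream and downstream ATXN2 gene portions) were treated 24 h at 37 °C with compounds at up to 57 uM. SteadyGlo luminescence gave expression; GF-AFC fluorescence gave viability.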
S2 tox: Viability Counterscreen for Primary qHTS for Inhibitors of ATXN expression; S2 cells (HEK-293 line with an ATXN2-luciferase reporter) viability, CellTiter-Fluor protease fluorescence, 24 h; Potency, µM (top dose mostly 56.7 µM), usual class: cytotoxic; 400,000 tested, 0.49% active; also: nearly all actives have a fitted effect of over 40% in size
TGFb inhibitor: qHTS for Inhibitors of TGF-b | Potency, µM (doses to about 46.1 µM), actives largely listed as inhibitors | HepG2 CAGA-GFP TGF-b/SMAD3 reporter, GFP fluorescence, 18 h; TGF-beta stimulated, 500 pg/mL final | 410,000 tested, 1.2% active | AID 588855, 2011; also: nearly all actives have a fitted effect of over 65% in size
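Read-out: total well GFP (ex488/em500-530) summed from mean per-cell fluorescence. Cells: HEPG2 CAGA-GFP, 1% FBS DMEM, 18 h at 37 degrees C with 500 pg/mL final TGF-beta. Unstimulated wells served as the full-inhibition control; stimulated DMSO wells = 0%.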
Numbers stand for hits; 0 = inactive; ? = inconclusive; - = not tested or not shown; [ ] = another dose, or the depositor's remark. Hits are enriched below; roughly 6.1% of the tested compounds scored in any of these assays. Calls follow the shape of the dose curve; as a rule, active = well fitted curve in the direction sought with a large enough effect; inconclusive = small, poorly fitted or top-dose-only effect, or another doubt; inactive = no such curve, though single readings can be large; an effect the other way counts as inactive or inconclusive.

SMILES	RORg inh	HepG2 tox	VP16 counter	ATXN2 expr inh	S2 tox	TGFb inhibitor
CCNC(=S)N(CCc1c(C)[nH]c2ccc(C)cc12)Cc1cccs1	7.08µM	0	?	0	?	?
O=C1OC(C2=CCCCC2)=NC12CC2	0[10 µM]	-	0[10 µM]	-	-	-
CCc1ccc(NC(=O)C(=O)NCC(c2ccc3c(c2)OCO3)N2CCOCC2)cc1 (centres undefined)	-	0	-	0	0	0
Cc1ccccc1C(=O)N/N=C/c1cccc2ccccc12	0	0	0	0	0	0
CNc1nc(C23CC4CC(CC(C4)C2)C3)cs1	10µM	0	0	0	0	0
COc1cc(-c2c(OC)cccc2OC)cc2c1OCCN(C(=O)CCC(=O)c1ccc(F)cc1)C2	-	-	-	-	0	-
N#C/C(=N\Nc1ccc(Cl)cc1)C(N)=S	4.47µM	0	6.31µM	?	?	?
CCc1ccc(-c2nc(CSCC(=O)NC3CC3)c(C)o2)cc1	2µM	0	?	?	?	0
NC(=S)NN=C(c1ccccc1)c1ccccc1	7.1µM	0	?	0	0	?
O=C(N/N=C/c1ccc(-c2cccc([N+](=O)[O-])c2)o1)c1ccc([N+](=O)[O-])cc1	2.5µM	0	5µM	0	0	0
Cc1ccc(-c2n[nH]c(=S)n2C)cc1	?	0	?	0	0	0
Nc1ccc(-c2nc3cc(N)ccc3o2)cc1	?	0	?	0	0	0
Cc1cccc(C)c1NC(=O)Cn1c(=O)n(CCCS(=O)(=O)C2CCCCC2)c(=O)c2ccccc21	-	0	-	0	0	0
O=C(C1CCCN(c2ncnc3c2nc2n3CCCCC2)C1)N1CCN(c2ccccc2)CC1 (centres undefined)	0	0	0	-	0	0
Cc1cc(/C=N/NC(=O)c2cccs2)c(C)n1-c1ccccc1	?	0	?	0	?	0
CCOC(=O)c1cnc(-n2nc(C)cc2C)nc1NC1CCCC1	0	11.2µM	0	?	?	?
Cc1cc(/C=C2/C(=O)NN(c3ccccc3)C2=O)c(C)n1-c1cccc(O)c1	?	0	15.8µM	0	?	0
Brc1cccc(-c2nn(-c3ccccc3)c3c2cnc2cc4c(cc23)OCO4)c1	-	0	-	0	0	0
COC(=O)CCCn1c(-c2ccc(C)cc2)c(C)n2c3c(=O)n(C)c(=O)n(C)c3nc12	-	0	-	0	0	0
CCOC(=O)c1cccc(NC(=O)c2cc3c(=O)n(Cc4ccccc4)ccc3nc2C)c1	-	0	-	0	0	?
CCCSc1cc(NCCOC(=O)CCC)c([N+](=O)[O-])c2nonc12	?	0	?	0	?	?
Cc1nc2cccnc2n1-c1cccc(C(=O)N2CCN(c3cccc(Cl)c3)CC2)c1	-	0	-	-	-	?
O=c1c2ccccc2[nH]c(=S)n1CCCN1CCN(c2ccccc2F)CC1	3.5µM	0	8.9µM	-	?	0
Nc1nc2ccccc2n1CCOc1ccc(Cl)cc1	?	0	0	0	0	?
Cc1cccc(C)c1NC(=O)Cn1c(=O)n(Cc2ccc(C(=O)NCc3ccco3)cc2)c(=O)c2sccc21	-	0	-	?	?	?
SMILES	RORg inh	HepG2 tox	VP16 counter	ATXN2 expr inh	S2 tox	TGFb inhibitor
CC(C)(C)c1ccc(-n2nc(C(N)=O)c(O)cc2=O)cc1	0	0	0	0	?	0
CCSc1cc(C)nc2c(-c3ccccc3)cnn12	0	0	0	-	0	?
Cc1oc2ccc(O)c(CN3CCCCCC3)c2c1C(=O)Nc1cccc(C(F)(F)F)c1	-	12.6µM	-	-	-	?
CN1C(=S)N(c2cccnc2)C(=O)/C1=C\c1ccc(C(C)(C)C)cc1	?	0	?	0	?	22.4µM
CCCCCCCCCCCCC[N+](C)(C)Cc1ccccc1	?	-	8.9µM	-	-	-
Cn1c(-c2ccccc2)c(C#Cc2ccc(N)cc2)c2ccccc21	-	0	-	0	0	3.5µM
Cc1cc(/C=N/NC(=O)C(O)(c2ccccc2)c2ccccc2)c(C)n1-c1ccccc1	11.2µM	0	?	-	0	0
O=C(N/N=C/c1ccc([N+](=O)[O-])s1)c1ccccc1	0.79µM	13µM	1.3µM	?	0	11µM
COc1ccc(C2=Nc3ccccc3NC(=O)C2N(Cc2ccc(F)cc2)C(=O)c2ccco2)cc1 (centres undefined)	-	0	-	0	?	?
O=C(c1cccc(F)c1F)N1CCOc2ccc(CN3CCC(Oc4cccnc4)CC3)cc2C1	-	-	-	-	0	-
O=C(Cc1ccccc1)NC1CC(=O)N(c2ccc3c(c2)OCCO3)C1 (centres undefined)	-	0	-	0	0	0
O=C(N/N=C/C=C\c1ccccc1[N+](=O)[O-])c1ccncc1	10µM	0	?	0	0	0
COc1cccc(-c2c(C(=O)N/N=C(\C)c3ccc(Cl)s3)nnn2-c2nonc2N)c1	0	0	10µM	0	0	0
CCNc1ccc(/C=C2\C=Cc3ccccc32)cc1	-	0	-	-	-	0
Cc1ccc(S(=O)(=O)C=CS(=O)(=O)c2ccc(C)cc2)cc1	-	0	-	-	?	?
N#CNC(=Nc1cccc(F)c1)SCc1cccc(F)c1	0	0	0	0	0	10µM
Cc1ccc(-n2ncc(Br)c(Br)c2=O)cc1	5µM	0	2.8µM	?	21µM	3.2µM
Cc1nc(C)c(C(=O)NNS(=O)(=O)c2ccc3ccccc3c2)s1	?	0	1µM	0[11.3 µM]	0	0
O=C(Nc1nc2ccccc2s1)c1cc(-c2ccco2)nc2ccccc12	?	0	12.6µM	0	0	0
COc1ccc(-c2sc3ccc(N4CCOCC4)cc3c2C#CC2(O)CCCCC2)cc1	-	0	-	0	?	?
CCOC(=O)C1=C(c2cccc(F)c2)NC(=S)NC1C (centres undefined)	14µM	0	?	0	0	0
CCCOc1ccc2cc(-c3ccccn3)c(=O)oc2c1	7.1µM	0	5µM	3.5µM	0	0
CNC[C@H](CC1CCCCC1)NC[C@H](CO)NCC1(c2ccccc2)CC1	0	0	0	?	0	?
Cc1cccc(/C(N)=N/OC(=O)c2ccc3c(c2)OCO3)c1	10µM	0	?	0	0	0
Cc1ccc2[nH]c3c(c2c1)CC/C(=C/c1ccccc1)C3=O	4µM	0	6.3µM	0	0	0
Nc1ccc(-c2nc3ccc(N)cc3o2)cc1	?	0	11µM	0	0	?
Cc1cc(C)cc(NC(=O)N2CCC(CN3CCc4ccccc4C3)CC2)c1	-	0	-	-	-	?
COc1cccc(-c2ccc(NC(=O)C3=C(C(=O)O)CCC3)c(F)c2)c1	-	-	-	0	-	-
Cc1ccc(NC2=C(N3CCCCC3)C(=O)c3ccccc3C2=O)cc1	0	0	?	?	?	?
COc1ccccc1CNc1ncnc2ccc(-c3ccc(N(C)C)cc3)cc12	0	-	0	-	-	-
